Screens: PubChem BioAssay, several laboratories
cytoskel mod = alters cytoskeleton assembly in HUVEC cells; HUVEC TNFa F-actin phalloidin imaging, high content; inhibition, % at 2 µM; actives 0.18% (n = 91,000); AID 836;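 active = inhibition above the batch mean plus 3 SD and confirmed as a hit by visual image inspection, cut at about 30% in these data, passing the limit was not always enough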
Calb biofilm kill = kills Candida albicans biofilms; C. albicans biofilm + clotrimazole, Alamar Blue; inhibition, % at 6 µM; actives 0.14% (n = 85,000);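 active = inhibition above 20%; inactive = inhibition below 20%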;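 note: preformed 24 hr biofilms exposed to compound for 48 hr; 0% = biofilm without compound and 100% = blank killed by clotrimazole plus chlorhexidine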
E-sel TNF inh = TNF alpha driven E-selectin expression inhibition; HUVEC TNFa-induced E-selectin immunofluorescence, high content; actives 0.71% (n = 120,000); inhibition, % at 2 µM; AID 1246;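 active = inhibition above the batch mean plus 3 SD, and confirmed as a hit on visual image review, cut at about 43% in these data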;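 note: 0% = TNF-stimulated DMSO wells and 100% = unstimulated control wells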
ERa coact inh = ER-alpha (human) coactivator binding inhibition | TR-FRET ER-alpha LBD / SRC-1 peptide, estradiol-bound | actives 1.7% (n = 86,000) | inhibition, % at 25.6 µM | AID 629; in the data active = inhibition above about 50%;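 note: 0% = receptor plus peptide control and 100% = peptide only without receptor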
ERa SRC1 pot = enhances coactivator binding to human estrogen receptor alpha | coactivator binding (% of control), % at 25.6 µM | actives 1.3% (n = 86,000) | TR-FRET ERalpha-LBD/SRC-Cy5 coactivator binding, 2 h; 100 = basal binding, no effect | P03372; in the data active = activity above about 200%;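 note: binding measured in presence of low estradiol as agonist stimulus; 0% = peptide alone without receptor and 100% = receptor with peptide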
ERb SRC1 inh = ER-beta (human) coactivator binding inhibition; TR-FRET ER-beta LBD / SRC1-Cy5 peptide binding; receptor agonist-loaded with 1 µM estradiol; inhibition, % at 25.6 µM; actives 1.3% (n = 86,000); AID 633;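 active = compounds whose percent inhibition of the receptor-coactivator binding signal exceeds about 50% in the single-dose screen, limit read from the data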;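 note: 0% = receptor plus peptide wells without compound and 100% = peptide-only wells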
Target sequence (Q92731 whole entry, looked up, the tested form may be a part): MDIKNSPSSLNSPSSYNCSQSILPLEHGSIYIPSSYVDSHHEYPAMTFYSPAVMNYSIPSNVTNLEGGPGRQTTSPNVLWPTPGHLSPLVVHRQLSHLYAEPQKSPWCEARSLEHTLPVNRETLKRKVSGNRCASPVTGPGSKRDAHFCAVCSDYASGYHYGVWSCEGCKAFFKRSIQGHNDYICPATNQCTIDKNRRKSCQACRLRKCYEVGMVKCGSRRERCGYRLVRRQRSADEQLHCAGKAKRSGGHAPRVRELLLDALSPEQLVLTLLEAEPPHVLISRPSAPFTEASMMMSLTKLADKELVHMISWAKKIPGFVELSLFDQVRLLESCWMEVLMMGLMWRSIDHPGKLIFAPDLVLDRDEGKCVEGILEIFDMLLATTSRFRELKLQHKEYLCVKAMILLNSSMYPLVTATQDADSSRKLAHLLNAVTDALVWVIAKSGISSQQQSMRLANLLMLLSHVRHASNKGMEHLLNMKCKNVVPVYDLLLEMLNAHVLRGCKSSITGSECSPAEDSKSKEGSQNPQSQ
Numbers without * were called inactive; nt = no result shown; [ ] = dose if it differs, or a comment. Compounds with a hit are over-represented: about 2.9% of the library has one in this group of screens.

SMILES	cytoskel mod	Calb biofilm kill	E-sel TNF inh	ERa coact inh	ERa SRC1 pot	ERb SRC1 inh
CCOc1cccc(C(=O)NC(=S)Nc2ccc(N3CCCC3)cc2)c1	10.4	nt	53.4*	nt	nt	nt
Cc1ccc(-n2c(SCC(=O)Nc3nccs3)nc3c(c2=O)SCC3)cc1	nt	-1.3	96.8*	44.6	194.5	13.8
O=C(Nc1ccccc1C(=O)NCc1ccccc1)c1ccccc1	-15.7	nt	17.4	nt	nt	nt
Cc1[nH]n(-c2c(Cl)cc(Cl)cc2Cl)c(=O)c1C=Nc1ccc(S(=O)(=O)N2CCOCC2)cc1	nt	nt	28.9	nt	nt	nt
CCCc1nc(Nc2nc3ccccc3o2)nc(C)c1C(=O)OCC	-1.0	6.3	-6.1	-2.6	116.1	-0.2
Cc1cc2cc(C=C(C#N)C#N)c(Cl)nc2cc1C	nt	nt	58.0*	nt	nt	nt
CCn1c(SCC(=O)Nc2ccc3c(c2)oc2ccccc23)nnc1-c1ccc(N)cc1	nt	9.9	3.3	74.4*	66.9	50.1*[fluorescence artefact?]
Cc1ccc(-c2nnc(Nc3ccccc3)c3ccccc23)cc1S(=O)(=O)NCC1CCCO1 (stereo not given)	17.7	nt	-48.9	nt	nt	nt
O=C(Cc1cccs1)Nc1nncs1	11.5	-5.6	-0.2	38.8	64.1	56.0*
CCOC(=O)c1c(C)[nH]c(C(=O)CSc2nnnn2-c2ccc(C)cc2)c1C	5.8	5.7	48.6	-1.6	122.7	-0.3
Cc1ccccc1NC(=O)CN1C(=O)S/C(=C\c2ccc(-c3cccc(C(=O)O)c3C)o2)C1=O	nt	nt	44.5	nt	nt	nt
CCc1ccc(NC(=O)C2CC=CCC2C(=O)O)cc1 (stereo not given)	10.5	2.9	20.1	-9.7	100.6	4.1
COc1cc2c3nnc(-c4ccc(F)cc4)c-3cn(Cc3cccc(C)c3)c2cc1OC	-2.0	12.1	-11.2	18.3	366.3*[fluorescence artefact?]	29.4
CC(C)(C)c1ccc(C(=O)OCCNC(=O)c2c(Cl)nc3ccccn23)cc1	-10.9	1.1	22.1	11.5	90.0	-5.0
O=C1N(Cc2cccc(Cl)c2)C[C@@H]2C[C@@H](c3ccc4nonc4c3)N3CCC[C@@]123	nt	nt	7.7	nt	nt	nt
COc1ccc(-c2nc(C(F)(F)F)c(OC)o2)cc1OC	nt	nt	21.7	nt	nt	nt
CC(=O)SC(C)CC(=O)NCc1ccccc1 (stereo not given)	3.1	2.9	5.2	0.5	104.2	-6.3
COc1ccc(N/C(N)=N/c2nc(CSc3ccc(Cl)cc3)cc(=O)[nH]2)cc1	-9.7	4.8	-0.8	5.4	119.8	6.4
N/C(=N\c1nc(CSc2ccc(Cl)cc2)cc(=O)[nH]1)Nc1cccc2ccccc12	8.6	nt	70.1*	nt	nt	nt
Clc1ccc(-n2ncc3c(NCC4CCCO4)ncnc32)cc1 (stereo not given)	nt	23.0*	6.8	25.7	73.3	54.8*[fluorescence artefact?]
Cc1nc2ncnn2c(C)c1CCC(=O)NCc1ccccc1	-15.0	6.6	62.5*	-5.5	96.7	-18.8
O=C(/C=C/c1ccccc1)NC(NC(=S)Nc1cc(Cl)ccc1Cl)C(Cl)(Cl)Cl (stereo not given)	6.8	nt	nt	nt	nt	nt
Cc1ccc(-c2nc3ncccc3o2)cc1NC(=O)COc1ccccc1	nt	-5.2	1.7	13.2	104.6	7.3
CCCCCCCCCCSc1n[nH]c(N)n1	nt	nt	-3.0	nt	nt	nt
Cc1cc(C)nc(NS(=O)(=O)c2ccc(NC(=O)c3cccs3)cc2)n1	-8.8	7.8	2.0	-3.5	111.7	-2.9
SMILES	cytoskel mod	Calb biofilm kill	E-sel TNF inh	ERa coact inh	ERa SRC1 pot	ERb SRC1 inh
CCn1c(SCc2nc3ccccc3[nH]2)nnc1-c1ccc(OC)cc1	-5.4	6.3	-7.1	6.8	107.2	-12.8
CCn1c(SCC(=O)Nc2ccc3c(c2)OCCO3)nnc1-c1ccco1	2.0	0.6	-21.3	-0.9	104.7	1.5
O=C(N/N=C/c1ccncc1)/C(=C/c1ccccc1)NC(=O)c1ccccc1	-5.6	nt	-38.6	nt	nt	nt
N#Cc1cc(Sc2ccccn2)c(Sc2ccccn2)cc1C#N	1.7	2.1	nt	-4.7	213.5*	-4.1
O=C(O)/C=C/c1cn(-c2ncc(C(F)(F)F)cc2Cl)c2ccccc12	8.9	nt	0.9	nt	nt	nt
Cc1nn(-c2ccccc2)c2sc(C(=O)O)cc12	nt	nt	97.0*	nt	nt	nt
COC(=O)C(CC(C)C)NC(=O)/C=C/c1ccc(Cl)cc1 (stereo not given)	nt	nt	16.0	nt	nt	nt
O=C(CCCn1c(=S)[nH]c2cc3c(cc2c1=O)OCO3)N1CCN(c2ccccc2)CC1	0.1	-3.6	-40.7	15.6	95.8	13.7
CCCCn1c(N2CCC(Cc3ccccc3)CC2)nc2c1c(=O)[nH]c(=O)n2C	11.8	-5.4	nt	21.6	54.2	0.2
CC1=C(C(=O)c2ccccc2)C(c2cn(-c3ccccc3)nc2-c2ccc(Cl)cc2)NC(=S)N1 (stereo not given)	nt	3.7	30.5	-12.3	282.1*[fluorescence artefact?]	-2.7
CCn1c(=O)cc(OCC(=O)Nc2ccc(C)cn2)c2ccccc21	7.4	-2.5	nt	1.4	80.7	-1.7
CCOC(=O)Cc1nn(C)c(=O)c2ccccc12	-20.4	-2.2	-2.0	1.8	97.3	62.8*
Cc1ccc(-n2nnnc2SCC(=O)Nc2cccc(NC(=O)c3ccco3)c2)cc1C	-26.0	2.4	-15.7	79.4*	122.8	34.8
CCc1nc2ccccc2c(=O)n1NC(=O)c1c(O)c2ccccc2[nH]c1=O	nt	1.4	nt	-36.4	272.9*	0.2
CCOC(=O)c1ccccc1NC(=O)COc1cc(=O)n(CC)c2ccccc12	-19.1	5.3	-7.2	18.7	277.7*[fluorescence artefact?]	45.2
CN1CCN(C(c2ccc(F)cc2)c2nnnn2Cc2cccs2)CC1 (stereo not given)	nt	9.4	56.6*	-3.4	124.2	-0.2
C/C(=N\Nc1cc(-c2ccccc2)nc(-c2ccccc2)n1)c1ccc(O)c(C)c1	nt	nt	79.8*	nt	nt	nt
CSc1nc2ccc3nc(NC(=O)c4ccccc4)sc3c2s1	18.8	6.3	-6.6	55.1*[fluorescence artefact?]	222.5*[fluorescence artefact?]	47.6
Cc1cc(C(=O)CSc2nnc(-c3ccco3)o2)c(C)n1Cc1ccco1	-8.1	1.4	nt	53.8*[fluorescence artefact?]	177.2	41.1
Cc1cccc(-n2c(SCc3cc(=O)n4ccsc4n3)nc3ccccc32)c1	-10.2	5.9	14.1	60.1*	53.5	22.0
O=C(O)C1CCCCC1C(=O)Nc1cc(Cl)ccc1Cl (stereo not given)	36.8*	-0.1	-34.1	-5.5	114.0	-2.0
COc1ccc(C(=O)OCc2cc3cccc(C)c3[nH]c2=O)cc1	12.0	5.0	nt	21.4	217.5*[fluorescence artefact?]	32.5
Cc1ccccc1NC(=O)CSc1ccsc1[N+](=O)[O-]	nt	nt	27.9	nt	nt	nt
COc1ccc(S(=O)(=O)c2ccc(OC)c(OC)c2)cc1OC	4.1	-0.6	-19.8	5.4	125.4	5.2
Cc1ccc(-c2nc3ncccc3o2)cc1NC(=O)Cc1ccc(Cl)cc1	12.1	5.8	2.8	51.7*[fluorescence artefact?]	131.9	37.4
CCOC(=O)c1sc(NC(=O)c2ccco2)nc1-c1ccccc1	-9.8	9.2	7.1	6.1	271.1*[fluorescence artefact?]	8.5
CCOC(=O)c1c(C#N)c(SCC(=O)Nc2ccc(OC)cc2)nc2c1CN(CC)CC2	-3.1	0.0	-15.4	-2.2	262.1*	-1.0
CCc1c(C)nc2ncnn2c1N1CCC(C(=O)N2CCN(c3ccc(F)cc3)CC2)CC1	10.3	1.0	55.3*	2.8	114.3	-15.7
